Screening results (PubChem)
The entries come from a sample that favours hits as a whole.
TDP1 cell noCPT: qHTS for Inhibitors of human tyrosyl-DNA phosphodiesterase 1 (TDP1): qHTS in cells in absence of CPT | DT40 Tdp1-/- hTDP1 cells, no CPT, ATP luminescence, 48 h | AID 686978, 2013 | 420,000 tested, 15% active | Potency, µM (highest dose often 46.2 µM), for the others: top-dose activity change, negative = growth inhibition, most hits filed as inhibitors; further: potency means the concentration at half of the fitted maximal effect; nearly all actives have a fitted effect of over 55% in size
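Seeded 400 DT40-hTDP1 cells/well (vehicle DMSO, no 20 nM CPT); pinned compounds; ≥48 hr at 37 °C; CellTiter-Glo luminescence as viability measure.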
HT1080 IDH1KD tx: toxicity to HT-1080 IDH1 knockdown cells (counter line); HT-1080 IDH1 knockdown viability, ATP luminescence, 48 h; Potency, µM (titrated, usually from 46.1 µM), for inactives: at the top dose activity, negative = toxicity, actives largely listed as cytotoxic; 360,000 tested, 2% active; AID 686971;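 further: potency means the concentration at half of the fitted maximal effect; 0% = DMSO wells and -100% = cell-free medium wells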
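CellTiter-Glo luminescence after 48 h compound exposure at 37 degrees C of IDH1-knockdown HT-1080 cells in 5% FBS RPMI. %Activity scaled between DMSO wells and cell-free media wells, with curves fitted and assigned curve classes.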
HT1080-NT tox: kills 2HG-producing HT-1080-NT fibrosarcoma cells; Potency, µM (series often up to 46.1 µM), inactives show top-dose activity, negative = less viability, actives largely listed as cytotoxic; 360,000 tested, 1.6% active; HT-1080-NT fibrosarcoma viability, CellTiter-Glo ATP luminescence, 48 h;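 further: NT is the 2HG producing partner of a matched IDH1 knockdown line; potency means the concentration at half of the fitted maximal effect; 0% = DMSO-treated cells and -100% = media-only wells without cells; nearly all actives have a fitted effect of over 55% in size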
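750 cells/well, RPMI + 5% FBS; 2 h settle, compound pin-transfer, 48 h at 37 degrees C. CellTiter-Glo 10 min RT, luminescence. Normalized to DMSO and media-only wells.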
DT40 TDP1 CPT: growth inhibition of DT40 Tdp1-/-;hTDP1 cells with camptothecin (screen for TDP1 inhibitors). chicken DT40 Tdp1-/-;hTDP1 cells + 20 nM CPT, ATP luminescence, 48 h. Potency, µM (doses to about 46.2 µM), for inactives: at the top dose activity change, negative = growth inhibition, usual class: inhibitors. 420,000 tested, 12% active; further: potency means the concentration at half of the fitted maximal effect; nearly all actives have a fitted effect of over 55% in size
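Cell growth measured by CellTiter-Glo luminescence after a minimum 48 h, 37 C compound exposure with 20 nM CPT in Tdp1-knockout DT40 cells stably expressing hTDP1, seeded 400/well; qHTS titration format.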
IL1B secr inh: inhibitors of inflammasome signaling (IL-1 beta secretion); THP-1 LPS/ATP IL-1B secretion, AlphaLISA, 16 h; hits give low values; activity change, % at 57.5 µM; 360,000 tested, 4.7% active; in the data active means activity change below about -50%; inconclusive means mostly about -30% to -49%
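THP-1 cells pretreated 1 hr with compounds (up to 57.5 uM final), then stimulated with LPS (250 ng/mL final) plus ATP (1.25 mM final); secreted IL-1B measured by AlphaLISA after 16 hr, decreased signal indicating inhibition.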
12-LOX inh: inhibitors of human 12S-lipoxygenase ALOX12 | Potency, µM (titrated, usually from 108 µM), for inactives: at the highest dose activity change, negative = inhibition, actives largely listed as inhibitors | P18054 | 580,000 tested, 1.1% active | purified 12hLO, xylenol orange hydroperoxide absorbance | AID 1671190; further: potency means the concentration at half of the fitted maximal effect
Target sequence (P18054 whole entry, looked up): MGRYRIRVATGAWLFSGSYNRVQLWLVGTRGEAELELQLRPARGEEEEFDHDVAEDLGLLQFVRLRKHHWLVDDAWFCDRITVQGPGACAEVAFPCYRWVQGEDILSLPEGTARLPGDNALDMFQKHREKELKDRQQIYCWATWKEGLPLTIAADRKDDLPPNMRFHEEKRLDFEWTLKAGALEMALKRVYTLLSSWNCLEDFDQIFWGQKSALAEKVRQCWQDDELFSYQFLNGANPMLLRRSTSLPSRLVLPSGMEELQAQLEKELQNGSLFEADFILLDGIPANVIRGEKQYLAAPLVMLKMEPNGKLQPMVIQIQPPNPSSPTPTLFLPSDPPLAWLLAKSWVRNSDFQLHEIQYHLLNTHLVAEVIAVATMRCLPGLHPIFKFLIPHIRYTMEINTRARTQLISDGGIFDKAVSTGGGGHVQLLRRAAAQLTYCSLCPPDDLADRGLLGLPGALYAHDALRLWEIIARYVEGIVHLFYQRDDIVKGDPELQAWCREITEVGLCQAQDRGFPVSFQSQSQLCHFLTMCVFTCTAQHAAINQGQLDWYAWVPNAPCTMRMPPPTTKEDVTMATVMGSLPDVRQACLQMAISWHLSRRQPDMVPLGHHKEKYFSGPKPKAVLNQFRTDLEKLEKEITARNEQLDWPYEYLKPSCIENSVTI
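Purified human 12hLO at 150 nM in 25 mM Hepes, 0.01% Triton X-100, pH 7.0, preincubated 15 min at room temperature with compound. Reaction started with 40 uM arachidonic acid, 30 min at room temperature. Hydroperoxide measured by Fe-xylenol orange, 573/405 nm absorbance ratio.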
An asterisk follows results filed as active; [ ] = remark or other dose. Unless noted, the call rests on the fitted dose curve; in most records, active means well fitted curve in the direction sought with a large enough effect; inconclusive means small, poorly fitted or top-dose-only effect, or another doubt; inactive means no such curve, though single readings can be large; an effect the other way counts as inactive or inconclusive. Unless noted, on the % scale 0 is the no-effect control and ±100 the full control effect.

CCOC(=O)C(N)CSC1CC(=O)N(c2ccc(OCC)cc2)C1=O (stereo not drawn) was read as TDP1 cell noCPT -5%, HT1080 IDH1KD tx 3%, HT1080-NT tox 0%, DT40 TDP1 CPT -12%, IL1B secr inh 19 and 12-LOX inh 0%.
For COc1ccc2cc(C(=O)C3CCCN(Cc4cnc(N5CCOCC5)s4)C3)ccc2c1 (stereo not drawn) the results were TDP1 cell noCPT 18µM*, HT1080 IDH1KD tx -16%, HT1080-NT tox -3%, DT40 TDP1 CPT inconclusive, IL1B secr inh inconclusive and 12-LOX inh -22%.
Screening CN(CCc1ccccc1)C(=O)c1ccc(NC(=O)Cc2ccc(NC(=O)C3CCN(S(=O)(=O)c4cccc([N+](=O)[O-])c4)CC3)cc2)cc1 returned TDP1 cell noCPT 9.2µM*, HT1080 IDH1KD tx -6%, HT1080-NT tox inconclusive, DT40 TDP1 CPT inconclusive, IL1B secr inh 37 and 12-LOX inh 1%.
`CC(C)(C)OC(=O)[C@H](Cc1ccccc1)NC(=O)c1[nH]cnc1C(=O)Nc1ccccc1F` gave TDP1 cell noCPT 15µM*, HT1080 IDH1KD tx inconclusive, HT1080-NT tox -22%, DT40 TDP1 CPT 18µM*, IL1B secr inh inconclusive and 12-LOX inh -1%.
For CCN1c2cc(C(=O)NCc3cccs3)ccc2C(=O)N2CCCCCC21 (stereo not drawn) the results were 12-LOX inh 25%.
COc1ccc(-n2nnnc2-c2ccccc2)cc1 was read as TDP1 cell noCPT 2.9µM*, HT1080 IDH1KD tx inconclusive, HT1080-NT tox 5.6µM*, DT40 TDP1 CPT 3.7µM*, IL1B secr inh 39 and 12-LOX inh 18%.
For COc1ccc(NC(C)C(=O)Nc2ccc(C(C)(C)C)cc2)cc1Cl (stereo not drawn) the results were TDP1 cell noCPT inconclusive, HT1080 IDH1KD tx inconclusive, HT1080-NT tox inconclusive, DT40 TDP1 CPT 29µM*, IL1B secr inh -54* and 12-LOX inh -27%.
CC(C)c1noc(-c2cn(C3CCN(C(=O)c4ccc(OC(F)(F)F)cc4)C3)nn2)n1 (stereo not drawn) was read as 12-LOX inh 7%.
`Cc1ccc(CCNC(=O)c2cc3n(n2)CC(c2ccc4c(c2)OCO4)OC3)cc1` (stereo not drawn) gave 12-LOX inh -8%.
For COc1ccc(C2(C(=O)Nc3ccc(OC)cc3OC)CCCC2)cc1 the results were TDP1 cell noCPT 23µM*, HT1080 IDH1KD tx 13%, HT1080-NT tox 8%, DT40 TDP1 CPT 13µM*, IL1B secr inh 19 and 12-LOX inh 7%.
For COc1ccc(S(=O)(=O)N2CCSC2c2ccc(OC)c(OC)c2)cc1 (stereo not drawn) the results were TDP1 cell noCPT 16µM*, HT1080 IDH1KD tx -19%, HT1080-NT tox 12%, DT40 TDP1 CPT inconclusive, IL1B secr inh -1 and 12-LOX inh inconclusive.
`Cc1ccc(N2CCOCC2)c2c1C(=O)c1ccccc1C2=O` gave TDP1 cell noCPT 16µM*, HT1080 IDH1KD tx inconclusive, HT1080-NT tox -23%, DT40 TDP1 CPT inconclusive, IL1B secr inh inconclusive and 12-LOX inh -6%.
Screening COc1ccccc1C(=O)NCC(=O)N/N=C/c1ccncc1 returned TDP1 cell noCPT -13%, HT1080 IDH1KD tx 20%, HT1080-NT tox 15%, DT40 TDP1 CPT -6%, IL1B secr inh 10 and 12-LOX inh 4%.
For CCN(CC)S(=O)(=O)c1cc(C(=O)Oc2cccc(-c3cnc4ccccc4n3)c2)ccc1Br the results were TDP1 cell noCPT 18µM*, HT1080 IDH1KD tx 0%, HT1080-NT tox -2%, DT40 TDP1 CPT inconclusive, IL1B secr inh 15 and 12-LOX inh inactive.
CCOc1ccc(C(C(=O)NCC2CCCO2)N(Cc2cccc(OC)c2)C(=O)c2snc(C(N)=O)c2N)cc1 (stereo not drawn) was read as TDP1 cell noCPT inconclusive, HT1080 IDH1KD tx -1%, HT1080-NT tox -5%, DT40 TDP1 CPT 2%, IL1B secr inh -5 and 12-LOX inh 61%.
For Cc1cccc(CSc2ncc(CO)n2Cc2ccc(F)cc2)c1 the results were TDP1 cell noCPT 16µM*, DT40 TDP1 CPT 21µM* and 12-LOX inh inconclusive.
`CCOC(=O)C1=CC[C@@H](c2ccco2)N(S(=O)(=O)c2ccc(C)cc2)[C@H]1C(=O)OCC` gave TDP1 cell noCPT 18µM*, HT1080 IDH1KD tx 7%, HT1080-NT tox 9%, DT40 TDP1 CPT inconclusive, IL1B secr inh 1 and 12-LOX inh -22%.
COc1cc2c(cc1OC)C(c1ccc(Cl)cc1)N(c1cccc(C#N)c1)C(=O)C2 (stereo not drawn) was read as TDP1 cell noCPT inconclusive, DT40 TDP1 CPT 23µM* and 12-LOX inh -15%.
For O=C1NCCCCCCN(C(=O)Nc2ccccc2F)[C@H]2CCCC[C@@H]12 the results were 12-LOX inh 56%.
S=C(NCCc1ccccc1)NCC(c1ccco1)N1CCCCC1 (stereo not drawn) was read as TDP1 cell noCPT 23µM*, HT1080 IDH1KD tx -18%, HT1080-NT tox 4%, DT40 TDP1 CPT inconclusive, IL1B secr inh inconclusive and 12-LOX inh inconclusive.
Screening COc1ccc(CCc2nc3nccc(-c4cccs4)n3n2)cc1OC returned 12-LOX inh -6%.
`NS(=O)(=O)c1cc(C(=O)OCC(=O)Nc2ccc(Cl)cc2[N+](=O)[O-])ccc1Cl` gave TDP1 cell noCPT -6%, HT1080 IDH1KD tx 7%, HT1080-NT tox 7%, DT40 TDP1 CPT -8%, IL1B secr inh 72 and 12-LOX inh -18%.
For COc1ccc(NC(=O)c2cc3c(Cl)nc4ccccc4c3s2)c(OC)c1 the results were TDP1 cell noCPT inconclusive, HT1080 IDH1KD tx -1%, HT1080-NT tox -1%, DT40 TDP1 CPT inconclusive, IL1B secr inh -10 and 12-LOX inh 1%.
For CCCCC(=O)N1CCN(c2nc(C)c3c(c2C#N)CCCC3)CC1 the results were 12-LOX inh 33%.
For CC(C)c1noc(C2CCCN(C(=O)NC3CCCCC3)CCC(=O)NCC2)n1 (stereo not drawn) the results were 12-LOX inh 9%.
For CC(C)C(NC(N)=O)C(=O)Nc1ccc(Cl)cc1 (stereo not drawn) the results were 12-LOX inh 0%.
